Screening results (PubChem BioAssay)
Most compounds without a hit are left out; they make up all but 3.4% or so of the library.
Sm TGR block – inhibitors of Schistosoma mansoni thioredoxin glutathione reductase; Potency, µM (titrated, usually from 114 µM), for inactives: at the highest dose activity change, negative = inhibition, usual class: inhibitors; 3% of 360,000 active; purified TGR, DTNB reduction, TNB absorbance 405 nm; note: nearly all actives have a fitted effect of over 60% in size
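Kinetic colorimetric format: TGR-catalysed, NADPH-driven DTNB reduction monitored via TNB absorbance. Enzyme dispensed at 20 nM; compound exposure 15 min at room temperature before reaction start.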
AmpC inh no detg – inhibitors of E. coli AmpC beta-lactamase without detergent | P00811 | AmpC nitrocefin hydrolysis, absorbance 480 nm, 0.0001% Triton | Potency, µM (series often up to 57.1 µM), without a hit: at the highest dose activity change, negative = inhibition, most hits filed as inhibitors | 0.52% of 330,000 active;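 note: plate controls were no compound for no effect and no enzyme for full effect; nearly all actives have a fitted effect of over 20% in size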
Target sequence (P00811 whole entry, looked up): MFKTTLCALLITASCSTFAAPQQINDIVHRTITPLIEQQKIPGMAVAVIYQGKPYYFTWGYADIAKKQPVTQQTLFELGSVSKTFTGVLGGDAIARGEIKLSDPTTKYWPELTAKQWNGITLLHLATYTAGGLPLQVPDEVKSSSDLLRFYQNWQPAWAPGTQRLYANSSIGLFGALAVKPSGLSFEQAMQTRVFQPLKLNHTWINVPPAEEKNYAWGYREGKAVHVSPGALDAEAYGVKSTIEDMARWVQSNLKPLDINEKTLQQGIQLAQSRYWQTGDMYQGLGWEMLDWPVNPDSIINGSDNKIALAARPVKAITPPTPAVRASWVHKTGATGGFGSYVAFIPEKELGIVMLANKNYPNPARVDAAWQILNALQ
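20 mM phosphate pH 7.0 + 0.01% (detergent screen) or 0.0001% Triton X-100; 5.3 nM AmpC reagent; cpd preinc 15 min RT; nitrocefin (800 uM stock) to start; A480 q20 s × 4 min; Activity was normalised to no-enzyme and no-compound control wells.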
Giardia FBPA inh – Giardia lamblia aldolase inhibition. A8B2U2. purified Giardia FBPA. Potency, µM (highest dose often 59.6 µM), inactives show at the highest dose activity, negative = inhibition, most hits filed as inhibitors. 0.71% of 290,000 active; note: nearly all actives have a fitted effect of over 55% in size
Target sequence (A8B2U2 whole entry, looked up): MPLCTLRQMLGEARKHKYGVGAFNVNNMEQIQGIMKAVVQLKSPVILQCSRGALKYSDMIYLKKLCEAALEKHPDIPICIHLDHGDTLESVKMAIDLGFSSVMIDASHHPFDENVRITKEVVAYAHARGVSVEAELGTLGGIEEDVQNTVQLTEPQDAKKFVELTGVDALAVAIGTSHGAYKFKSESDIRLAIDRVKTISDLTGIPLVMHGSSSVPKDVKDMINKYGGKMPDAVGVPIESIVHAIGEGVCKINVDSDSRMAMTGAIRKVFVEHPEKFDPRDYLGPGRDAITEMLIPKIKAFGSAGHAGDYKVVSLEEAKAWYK
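40 nM FBPA preincubated 10 min at RT with compound (up to 57.5 uM final), then substrate plus GAPDH/TPI/NAD/arsenate coupling and diaphorase/resazurin added. Fluorescence read after 20 min at RT, 525/598 nm.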
RE007 growth inh – less growth of the S. pombe RE007 Vpr strain; Potency, µM (titrated, usually from 92.2 µM), without a hit: top-dose activity change, negative = less growth, most hits filed as inhibitors; 0.21% of 360,000 active; S. pombe RE007 Vpr strain, BacTiter-Glo ATP luminescence, 24 h; active = well fitted falling curve with a large enough effect; inconclusive = small, poorly fitted or top-dose-only effect; inactive = no such curve, though single readings can be large or run the other way; note: nearly all actives have a fitted effect of over 50% in size
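Fission yeast RE007 carrying one integrated HIV-1 vpr copy, seeded at OD 0.01 in PMG+AL medium with 23 nL pinned compound. Grown 24 h at 30 degrees; viability read by BacTiter-Glo luminescence after 5 min.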
AmpC detergent – inhibitors of E. coli AmpC beta-lactamase with detergent; 0.041% of 370,000 active; Potency, µM (titrated, usually from 114 µM), for inactives: at the highest dose activity change, negative = inhibition, most hits filed as inhibitors; P00811; AID 485294; AmpC hydrolysis of nitrocefin, absorbance 480 nm, 0.01% Triton;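 note: 0% = no-compound wells and -100% = no-enzyme wells; nearly all actives have a fitted effect of over 25% in size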
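20 mM phosphate pH 7.0 + 0.01% (detergent screen) or 0.0001% Triton X-100; 5.3 nM AmpC reagent; cpd preinc 15 min RT; nitrocefin (800 uM stock) to start; A480 q20 s × 4 min; Activity was normalised to no-enzyme and no-compound control wells.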
* marks the source's active call; other numbers are inactive results; ? = inconclusive; . = not tested or not shown; [ ] = remark or other dose. Unless noted, calls come from the whole dose curve; as a rule, active = well fitted curve in the direction sought with a large enough effect; inconclusive = small, poorly fitted or top-dose-only effect, or another doubt; inactive = no such curve, though single readings can be large; an effect the other way counts as inactive or inconclusive. Unless noted, % is set by controls: 0 for no effect and ±100 for the full control effect; potency is the fitted concentration of half-maximal effect.

SMILES | Sm TGR block | AmpC inh no detg | Giardia FBPA inh | RE007 growth inh | AmpC detergent
O=C(O)C1C2C=CC(O2)C1C(=O)Nc1ccccc1C(F)(F)F (centres undefined) | 8.9µM* | -17% | 0% | -13% | -12%
O=C(c1ccco1)N1CCN(C2CC(=O)N(c3ccc4c(c3)OCO4)C2=O)CC1 (centres undefined) | -15% | -17% | 5% | -5% | -1%
O=C1NC(=S)NC(=O)C1=Cc1ccc2c(c1)CCN2CCCCl | 14µM* | -41% | ? | -10% | ?
Cc1sc2nc(C)n(/N=C/c3ccc(O)cc3O)c(=O)c2c1C | -2% | -21% | -9% | 5% | -10%
CCN(CC)c1ccc(N)cc1S(=O)(=O)Nc1ccc(OC)cc1 | 2% | -21% | -13% | -2% | -10%
Cc1nc2c(=O)n(-c3ccc(F)c(Cl)c3)nc(C)c2s1 | 10% | -14% | 9% | 30% | -9%
C#CCOCCOCCOCCNc1nc(N2CCN(C(=O)CCCCCCCCCCNC(=O)[C@@H](CCSC)n3cc(CCO)nn3)CC2)nc(N2CCN(C(=O)CCCCCCCCCCNC(=O)[C@H](CCCN=C(N)N)n3cc(C[C@@H](C)CC)nn3)CC2)n1 | 5µM* | 266% | . | -2% | 3%
CC(=O)Nc1ccc(N2C(=O)CC(Sc3nc(C)cc(C)n3)C2=O)cc1 (centres undefined) | 50µM* | -22% | -3% | 14% | -8%
O=C(Nc1cccc(NC(=O)C2CC2)n1)C1CC1 | 8% | 4% | -27% | 5% | 12%
CCCn1c(SCC(=O)c2cc(C)n(-c3ccc4c(c3)OCO4)c2C)n[nH]c1=O | -17% | 0% | -22% | -8% | -7%
O=C(Nc1ccc(S(=O)(=O)N2CCC(c3nc4ccccc4s3)CC2)cc1)c1ccccc1 | 7% | . | . | . | 21%
O=C(CSc1nc2ccccc2c(=O)n1CCC(=O)N1CCN(c2ccccc2)CC1)NCC1CCCO1 (centres undefined) | -18% | 178% | -1% | 8% | -8%
COc1ccc(OCCCC(=O)N(C)CC(=O)Nc2c(C)cccc2C)cc1 | 0% | 3% | . | -14% | 0%
CC(C)CCNC(=O)c1ccc2c(c1)N(Cc1ccccc1)C(=O)CS2=O (centres undefined) | 12% | ? | 2% | 18% | ?
CCC[n+]1c(C)sc2c3c(ccc21)CCCC3 | . | -16% | -6% | -7% | -12%
O=C(CN1CCN(S(=O)(=O)c2ccc(Br)cc2)CC1)c1ccc(O)c(O)c1 | 14µM* | -27% | . | 6% | -1%
O=C1CC(N2CCC(c3nc4ccccc4o3)CC2)C(=O)N1c1cc(Cl)cc(Cl)c1 (centres undefined) | -7% | 120% | -5% | 28µM* | 9%
CCOC(=O)c1c(-c2ccc(C)o2)csc1NC(=O)CN(C)CC(=O)Nc1ccc(C)cc1 | ? | 11% | -13% | -8% | -14%
CCOC(=O)CNCCC(=O)c1ccc(Br)cc1 | ? | 1% | -13% | 35µM* | -21%
COc1ccc(/C=C2\SC(=S)N(CCC(=O)N(CCO)Cc3ccccc3)C2=O)cc1OC | 8% | 18% | 1% | 15% | ?
CCCCC/C=C\C/C=C\C/C=C\C/C=C\CCCC(=O)O | 18µM* | 144% | 3% | . | -21%
N#CC1C(=O)c2ccccc2C1c1ccccc1 (centres undefined) | . | . | . | 8.9µM* | .
Cc1cc(C(=O)CSc2nncs2)c(C)n1-c1ccc2c(c1)OCO2 | -30% | 0.28µM* | -17% | 10% | ?
Cc1ccc(S(=O)(=O)c2nc(-c3ccccc3)oc2SCC(=O)NC2CCCCC2)cc1 | -2% | . | . | . | 6%
CCS(=O)(=O)c1ncc(Cl)c(C(=O)N(Cc2ccccc2)c2ccc(OC)cc2)n1 | 40µM* | . | . | . | 8%
SMILES | Sm TGR block | AmpC inh no detg | Giardia FBPA inh | RE007 growth inh | AmpC detergent
CC(C)(C)c1cc(C(c2cccnc2)N2CCN(CCO)CC2)cc(C(C)(C)C)c1O (centres undefined) | 0.45µM* | 106% | -1% | ? | ?
COc1ccc(CCn2c(N)c(C(=O)NCc3ccco3)c3nc4ccccc4nc32)cc1OC | 16µM* | 136% | ? | -8% | -7%
CC(=O)Cn1ncc(Br)c(Br)c1=O | . | -19% | 1% | 19% | 3%
CC1=C(C#N)c2nc(N)c(C#N)c(C)c2/C1=C\c1ccc(-c2ccccc2C(=O)O)o1 | 25µM* | -53% | ? | 1% | 3%
N#C/C(=C\c1coc2ccc(O)cc2c1=O)C(=O)Nc1nc2ccccc2s1 | ? | ? | -20% | -20% | -9%
Fc1c(F)c(F)c(N/N=C/c2c[nH]c3ccccc23)c(F)c1F | 1% | -43% | -5% | 16µM* | 6%
CCOC(=O)c1c(-c2ccc(C)o2)csc1NC(=O)CN1CCCCC1 | 8.9µM* | -20%[11.4 µM] | -4% | -16% | -1%
CCN(CC)c1ccc(NC2=C(Cl)C(=O)c3ccccc3C2=O)cc1 | 2.2µM* | -23% | ? | ? | ?
CCc1ccc(S(=O)(=O)/N=C2\C=CC(=O)c3ccccc32)cc1 | 8.9µM* | 16µM* | 7.1µM* | . | -4%
CN1CCN(Cc2nc3ccccc3c(=O)n2CC#N)CC1 | 5% | -19% | 4% | -7% | -7%
CCCc1cc(=O)[nH]c(Nc2ccc(OC)c(Cl)c2)n1 | -12% | -31% | 5% | -1% | -4%
C/C(=N\O)C(=O)C(CN1CCCCC1)CN1CCCCC1 | 1.8µM* | -7% | -2% | -4% | 4%
CCc1nn(C(CC)C(=O)NCCCN2CC(C)CC(C)C2)c(=O)c2cc3oc(C)cc3n12 (centres undefined) | 7% | 34% | . | -7% | 3%
O=C1CC(Sc2ccc(Cl)cc2)C(=O)N1Cc1ccncc1 (centres undefined) | 7.1µM* | -7% | 1% | -14% | -3%
COc1cc2c(cc1OC)C(c1cc(OC)c(OC)cc1[N+](=O)[O-])N(C(C)=O)CC2 (centres undefined) | 89µM* | -17% | -5% | . | -7%
COc1ccc(C(=O)Nc2ccc3ccccc3c2)cc1 | ? | -24% | 0% | -8% | 8%
CCN1C(C(=O)c2ccccc2)=C(OC(=O)C(C)C)c2ccccc2S1(=O)=O | -29% | . | . | . | 16%
O=C(NCC(c1ccco1)S(=O)(=O)c1cccs1)c1ccccc1 (centres undefined) | 0.32µM* | . | . | . | 0%
COc1ccccc1OCCCn1cc(C#N)c2ccccc21 | 2% | 1% | 20µM* | 2% | -9%
